Assay [1] in a line: yeast TOR pathway RPL19A-GFP modulators, primary screen, cell-based, S. cerevisiae, multiplex flow cytometry (AID 1862; in the data active means percent of DMSO control GFP below about 86%;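 further: lower values mimic rapamycin by blocking the RPL19A rise seen in DMSO cells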). The note with it: S. cerevisiae RPL19A-GFP strain, flow cytometry fluorescence, 3 h; at 10 µM; stronger effect = lower value. (In general: A flow cytometer gives signals particle by particle.)
Assay [2] can be described thus: modulators of MEP2-GFP levels in yeast, primary screen, S. cerevisiae, multiplex flow cytometry (AID 1867;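 active means GFP response, as percent of the DMSO control, above the screen-wide mean plus 3 SD, about 139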;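 further: median GFP channel fluorescence of barcode-gated MEP2-GFP cells measured by flow cytometry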). The note with it: S. cerevisiae MEP2-GFP strain, 3 h, at 10 µM, stronger effect = higher value, 100% means same as DMSO wells.
The nature of assay [3]: modulators of CIT2-GFP expression in yeast, primary screen, S. cerevisiae, GFP fusion, multiplex flow cytometry (AID 1870;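 active means percent response above a set limit, the screen-wide mean plus 3 SD, cut at about 130% in these data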;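 further: barcoded CIT2-GFP strain pooled with four other GFP strains with rapamycin as positive control; median GFP fluorescence per well over plate mean of DMSO wells so 100% = DMSO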). The note with it: 3 h, at 10 µM, stronger effect = higher value.
The nature of assay [4]: modulators of LAP4-GFP expression in yeast, primary screen, S. cerevisiae, multiplex flow cytometry (AID 1873). The note with it: 3 h, at 10 µM, stronger effect = higher value.
Assay [5] in a line: modulators of AGP1-GFP expression in yeast TOR pathway, primary screen, cell-based, multiplex flow cytometry, S. cerevisiae (AID 1887;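 active means GFP signal above the screen-wide mean plus 3 SD, that is over about 124.5% of the solvent control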;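 further: AGP1-GFP fusion strain of S. cerevisiae within a five-strain barcoded multiplex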). The note with it: 3 h, at 10 µM, stronger effect = higher value.
The nature of assay [6]: inhibitors of CD8+ T cell-vesicle binding, pilot screen, LFA-1/ICAM-1 modulator project, MLPCN validation set, flow cytometry (AID 2523;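 active means response below a set limit, under 55% cells CD8-positive and vesicle-bound, and CD8 cells' 90th-percentile brightness under 279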;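 on vesicle binding response: mean PE anti-B7-1 fluorescence of CD8+ cells relative to row control; 100% = QL9-loaded vesicles with DMSO vehicle in the same plate row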). The note with it: 2C mouse CD8+ T cells, at 7 µM, stronger effect = lower value; double positive events: measured here: CD8+/vesicle+ event percentage.
Assay [7] addresses Integrin beta-1 (Homo sapiens) + Integrin alpha-4 (Homo sapiens) (UniProt P13612+P05556). The assay can be described thus: inhibition of HUTS-21 binding to VLA-4, pilot screen, VLA-4 allosteric modulator project, U937 cells, HUTS-21 mAb, flow cytometry, validation set (AID 2674;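 active means inhibition above 50%, about 3 SD of the validation set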;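 further: antibody binding induced by the VLA-4 ligand LDV present at three times its Kd; 0% = LDV ligand with antibody and no compound and 100% = antibody without LDV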). As to conditions: HUTS-21 LIBS mAb binding, at 6.7 µM, stronger effect = higher value, binding induced by LDV ligand.

The nature of assay [8]: superoxide lowering in aged yeast cells, pilot screen, validation compound set (AID 2706;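 active means superoxide response below 65% of plate, a cut near 3 SD across the whole screen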;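 further: yeast exposed to compound for one week at 30 degrees C before staining; 100% = mean of all compound wells on the same plate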). The note with it: S. cerevisiae aging, superoxide DHE fluorescence; at 10 µM; stronger effect = lower value.
Assay [9] deals with Beta-adrenergic receptor kinase 1 (Homo sapiens) (UniProt P25098). The experiment in a line: GRK2 binders displacing RNA aptamer, biochemical, validation, human GRK2, bead flow cytometry (AID 488806;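 active means aptamer binding inhibition above 30%, about 3 SD of noise from non-fluorescent compounds; inactive means inhibition at or below 30%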). The note with it: bead-bound GRK2, FAM-aptamer displacement, at 10 µM, stronger effect = higher value.
Chain of Beta-adrenergic receptor kinase 1 (Homo sapiens) (P25098 whole entry, looked up): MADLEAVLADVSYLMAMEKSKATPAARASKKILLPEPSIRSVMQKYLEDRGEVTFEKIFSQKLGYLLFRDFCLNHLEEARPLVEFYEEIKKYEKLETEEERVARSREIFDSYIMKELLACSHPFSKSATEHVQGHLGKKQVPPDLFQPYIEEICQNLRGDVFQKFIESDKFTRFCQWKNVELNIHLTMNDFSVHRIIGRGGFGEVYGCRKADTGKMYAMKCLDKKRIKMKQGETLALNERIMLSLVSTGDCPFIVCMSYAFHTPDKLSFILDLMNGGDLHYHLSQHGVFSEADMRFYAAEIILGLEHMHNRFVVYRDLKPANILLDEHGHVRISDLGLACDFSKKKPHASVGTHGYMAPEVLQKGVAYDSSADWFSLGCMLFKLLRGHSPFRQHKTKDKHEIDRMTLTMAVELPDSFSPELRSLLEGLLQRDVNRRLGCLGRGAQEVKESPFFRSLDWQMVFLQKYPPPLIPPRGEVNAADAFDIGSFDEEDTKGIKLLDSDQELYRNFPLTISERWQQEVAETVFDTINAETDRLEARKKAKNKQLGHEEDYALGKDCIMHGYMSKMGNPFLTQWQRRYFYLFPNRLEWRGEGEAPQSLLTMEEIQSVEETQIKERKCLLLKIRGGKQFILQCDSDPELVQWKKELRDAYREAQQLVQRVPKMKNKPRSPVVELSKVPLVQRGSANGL
Assay [10] has as its target Beta-2 adrenergic receptor (Homo sapiens) (UniProt P07550). The experiment in a line: beta2AR agonists driving receptor internalization, pilot screen, cell-based, FAP fluorogen, flow cytometry, validation set (AID 504459;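 active means percent response above 42, roughly 3 SD of non-fluorescent test compounds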;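 further: agonist-driven loss of surface beta2AR via internalization measured by FAP dye flow cytometry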). The note with it: Am2.2-beta2AR cells, FAP surface receptor flow cytometry; at 10 µM; stronger effect = higher value.
The target in assay [11] is AP-2 complex subunit beta (Homo sapiens) (UniProt P63010). The assay can be described thus: inhibitors of arrestin peptide binding to AP2, pilot screen, biochemical, validation set, GST-AP2 beads, flow cytometry (AID 504541;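 active means inhibition above 54%, about 3 SD of non-fluorescent compounds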;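 further: AP2 carries R879A mutation and is captured from E. coli lysate; bead-bound FITC arrestin peptide fluorescence measuring arrestin peptide binding to AP2; 0% = DMSO wells and 100% = excess unlabeled arrestin peptide control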). As to conditions: FITC arrestin peptide, at 10 µM, stronger effect = higher value, AP2 beta2 appendage fragment, R879A mutant.
Chain of AP-2 complex subunit beta (Homo sapiens) (P63010 whole entry, looked up, the tested form may be a part, one chain of several): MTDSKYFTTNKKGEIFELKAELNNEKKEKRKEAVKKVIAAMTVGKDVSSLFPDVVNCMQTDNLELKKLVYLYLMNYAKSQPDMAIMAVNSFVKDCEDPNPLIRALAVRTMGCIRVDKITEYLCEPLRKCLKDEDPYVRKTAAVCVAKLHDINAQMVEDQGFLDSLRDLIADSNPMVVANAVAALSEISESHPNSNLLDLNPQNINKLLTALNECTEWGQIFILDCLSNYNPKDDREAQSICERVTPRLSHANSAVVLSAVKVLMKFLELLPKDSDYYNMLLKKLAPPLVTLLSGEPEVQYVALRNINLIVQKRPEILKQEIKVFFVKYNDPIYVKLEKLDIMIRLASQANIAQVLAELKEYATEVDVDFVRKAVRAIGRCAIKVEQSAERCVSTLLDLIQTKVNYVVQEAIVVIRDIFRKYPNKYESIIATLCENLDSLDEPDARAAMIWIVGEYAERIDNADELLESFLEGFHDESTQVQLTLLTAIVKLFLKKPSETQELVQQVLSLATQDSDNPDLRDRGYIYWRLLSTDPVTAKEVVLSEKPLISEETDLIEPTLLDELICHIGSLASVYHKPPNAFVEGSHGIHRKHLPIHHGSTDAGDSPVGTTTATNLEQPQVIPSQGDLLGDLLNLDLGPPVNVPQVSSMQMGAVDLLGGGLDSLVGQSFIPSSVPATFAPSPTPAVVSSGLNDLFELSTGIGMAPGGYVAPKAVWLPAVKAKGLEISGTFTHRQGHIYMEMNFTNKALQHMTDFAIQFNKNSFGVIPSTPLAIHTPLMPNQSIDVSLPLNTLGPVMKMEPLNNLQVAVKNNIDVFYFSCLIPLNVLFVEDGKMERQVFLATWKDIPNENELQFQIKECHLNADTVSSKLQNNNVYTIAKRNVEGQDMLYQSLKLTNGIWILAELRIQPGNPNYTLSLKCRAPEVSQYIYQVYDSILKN
Assay [12] in a line: yeast V-ATPase proton transport modulators, S. cerevisiae, pHLuorin, HTS validation (AID 504600; in the data active means response above about 15%;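 further: plate controls were DMSO for no effect and reference compound for full effect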). The note with it: S. cerevisiae pHLuorin cytosolic pH, at 10 µM, stronger effect = higher value.
Assay [13] relates to anti-desmoglein-3 scFv antibody binding to human DSG3. The experiment in a line: inhibitors of anti-DSG3 scFv binding to DSG3, pilot screen, biochemical, validation compound set, bead-based, flow cytometry (AID 588368;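 active means binding below the plate cutoff, the plate median minus 3 SD, with a reading above zero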;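 further: signal is the median channel fluorescence of bead-bound GFP antibody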). The note with it: Protein G beads, DSG3-Fc, scFv-GFP binding, at 10 µM, stronger effect = lower value.
Assay [14] is described as follows: inhibitors of fungal efflux pumps CDR1, CDR2, MDR1, pilot screen, validation compound set, multiplex, phenotypic (AID 588506;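 active means efflux inhibition above 0.42, the validation set average plus 4 SD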;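 further: Nile Red retained in cells so higher fluorescence means more efflux inhibition; 0 = negative control wells and 1 = enniatin B 25 µM full block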). The note with it: S. cerevisiae pump-expressing triplex, Nile Red efflux flow cytometry; at 10 µM; stronger effect = higher value; the pumps come from Candida albicans.
In assay [15] the target is ATP-binding cassette sub-family B member 6 (Homo sapiens) (UniProt Q9NP58). The experiment in a line: ABCB6 transporter inhibitors, pilot screen, K562-ABCB6 cells, flow cytometry, validation set (AID 588550;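 active means inhibition above the screen-wide mean plus 3 SD, about 51%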;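 further: 0% = DMSO wells and 100% = benzethonium chloride 70 µM positive control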). As to conditions: K562-ABCB6 porphyrin accumulation, 1 h, at 10 µM, stronger effect = higher value.
Chain of ATP-binding cassette sub-family B member 6 (Homo sapiens) (Q9NP58 whole entry, looked up): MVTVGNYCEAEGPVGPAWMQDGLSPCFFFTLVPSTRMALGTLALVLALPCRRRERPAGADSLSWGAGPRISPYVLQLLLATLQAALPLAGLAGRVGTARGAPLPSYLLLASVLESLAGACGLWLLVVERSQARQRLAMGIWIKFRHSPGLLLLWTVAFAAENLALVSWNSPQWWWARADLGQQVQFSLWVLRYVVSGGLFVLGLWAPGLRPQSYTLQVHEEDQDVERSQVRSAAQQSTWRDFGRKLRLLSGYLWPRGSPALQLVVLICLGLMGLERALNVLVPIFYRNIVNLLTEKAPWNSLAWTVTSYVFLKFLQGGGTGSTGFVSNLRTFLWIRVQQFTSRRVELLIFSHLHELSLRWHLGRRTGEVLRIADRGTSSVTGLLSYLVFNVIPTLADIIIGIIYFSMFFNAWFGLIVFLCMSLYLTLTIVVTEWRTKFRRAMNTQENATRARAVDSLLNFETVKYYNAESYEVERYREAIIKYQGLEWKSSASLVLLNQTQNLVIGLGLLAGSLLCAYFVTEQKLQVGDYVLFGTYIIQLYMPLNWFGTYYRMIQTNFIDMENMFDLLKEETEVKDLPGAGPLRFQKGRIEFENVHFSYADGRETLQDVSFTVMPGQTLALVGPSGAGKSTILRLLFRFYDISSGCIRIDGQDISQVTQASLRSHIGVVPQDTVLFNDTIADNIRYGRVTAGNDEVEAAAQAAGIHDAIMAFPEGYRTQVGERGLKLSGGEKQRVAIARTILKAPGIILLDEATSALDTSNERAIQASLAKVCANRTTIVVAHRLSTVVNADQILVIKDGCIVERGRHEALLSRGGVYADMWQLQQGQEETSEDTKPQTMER
A short description of assay [16]: promoters of myeloid differentiation in arrested cells, primary screen, cell-based, GFP/MAC1 double positive, flow cytometry, validation set (AID 588685;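 active means differentiation response of at least 50%, scaled between solvent and reference control, from cells with both markers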;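 further: compound exposure lasts four days before antibody staining and flow analysis; 0% = DMSO wells and 100% = 5 µM fulvestrant positive control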). The note with it: ER-HoxA9 marrow cells, stronger effect = higher value, normalized: vehicle 0, fulvestrant 100.

Results filed as inconclusive are left out. Active and inactive are the calls of the source.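 How the source made its calls, unless noted: active means GFP signal, as percent of the solvent control, above the screen mean plus 3 SD, about 149; inconclusive means no reading because the compound's own fluorescence upset strain identification; inactive means the rest.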

Chain of Beta-2 adrenergic receptor (Homo sapiens) (P07550 whole entry, looked up): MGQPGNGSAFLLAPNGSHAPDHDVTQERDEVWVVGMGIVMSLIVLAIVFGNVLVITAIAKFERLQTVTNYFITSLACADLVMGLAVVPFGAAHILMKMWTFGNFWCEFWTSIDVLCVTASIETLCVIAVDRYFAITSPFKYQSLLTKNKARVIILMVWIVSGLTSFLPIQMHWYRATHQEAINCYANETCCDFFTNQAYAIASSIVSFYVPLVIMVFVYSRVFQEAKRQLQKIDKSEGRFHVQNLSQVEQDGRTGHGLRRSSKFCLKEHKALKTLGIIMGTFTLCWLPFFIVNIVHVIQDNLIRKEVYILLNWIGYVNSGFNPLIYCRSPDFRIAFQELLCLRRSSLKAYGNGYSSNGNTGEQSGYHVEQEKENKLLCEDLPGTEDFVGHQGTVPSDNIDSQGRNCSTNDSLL
Chain of Integrin beta-1 (Homo sapiens) + Integrin alpha-4 (Homo sapiens) (P05556 whole entry, looked up): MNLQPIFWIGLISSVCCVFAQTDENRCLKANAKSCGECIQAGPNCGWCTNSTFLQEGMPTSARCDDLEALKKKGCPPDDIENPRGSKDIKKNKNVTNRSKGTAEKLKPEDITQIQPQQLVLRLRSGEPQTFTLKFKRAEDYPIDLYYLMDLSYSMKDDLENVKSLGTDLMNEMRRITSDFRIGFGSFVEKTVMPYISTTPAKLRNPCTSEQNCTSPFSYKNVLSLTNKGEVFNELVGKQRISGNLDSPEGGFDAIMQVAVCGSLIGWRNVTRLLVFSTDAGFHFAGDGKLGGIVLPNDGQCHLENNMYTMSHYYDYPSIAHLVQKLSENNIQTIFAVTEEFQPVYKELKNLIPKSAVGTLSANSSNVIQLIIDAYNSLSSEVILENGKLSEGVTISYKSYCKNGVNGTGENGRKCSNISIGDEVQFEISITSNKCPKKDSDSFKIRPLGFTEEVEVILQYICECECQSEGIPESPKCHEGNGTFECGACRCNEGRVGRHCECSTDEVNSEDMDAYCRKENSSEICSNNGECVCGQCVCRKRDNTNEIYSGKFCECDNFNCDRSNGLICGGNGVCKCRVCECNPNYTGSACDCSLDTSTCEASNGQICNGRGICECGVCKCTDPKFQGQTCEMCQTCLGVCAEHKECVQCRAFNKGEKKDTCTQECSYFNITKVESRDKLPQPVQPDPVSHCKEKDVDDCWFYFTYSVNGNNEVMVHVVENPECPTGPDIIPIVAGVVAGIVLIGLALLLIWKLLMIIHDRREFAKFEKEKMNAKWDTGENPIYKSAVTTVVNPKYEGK
Chain of Integrin beta-1 (Homo sapiens) + Integrin alpha-4 (Homo sapiens) (P13612 whole entry, looked up): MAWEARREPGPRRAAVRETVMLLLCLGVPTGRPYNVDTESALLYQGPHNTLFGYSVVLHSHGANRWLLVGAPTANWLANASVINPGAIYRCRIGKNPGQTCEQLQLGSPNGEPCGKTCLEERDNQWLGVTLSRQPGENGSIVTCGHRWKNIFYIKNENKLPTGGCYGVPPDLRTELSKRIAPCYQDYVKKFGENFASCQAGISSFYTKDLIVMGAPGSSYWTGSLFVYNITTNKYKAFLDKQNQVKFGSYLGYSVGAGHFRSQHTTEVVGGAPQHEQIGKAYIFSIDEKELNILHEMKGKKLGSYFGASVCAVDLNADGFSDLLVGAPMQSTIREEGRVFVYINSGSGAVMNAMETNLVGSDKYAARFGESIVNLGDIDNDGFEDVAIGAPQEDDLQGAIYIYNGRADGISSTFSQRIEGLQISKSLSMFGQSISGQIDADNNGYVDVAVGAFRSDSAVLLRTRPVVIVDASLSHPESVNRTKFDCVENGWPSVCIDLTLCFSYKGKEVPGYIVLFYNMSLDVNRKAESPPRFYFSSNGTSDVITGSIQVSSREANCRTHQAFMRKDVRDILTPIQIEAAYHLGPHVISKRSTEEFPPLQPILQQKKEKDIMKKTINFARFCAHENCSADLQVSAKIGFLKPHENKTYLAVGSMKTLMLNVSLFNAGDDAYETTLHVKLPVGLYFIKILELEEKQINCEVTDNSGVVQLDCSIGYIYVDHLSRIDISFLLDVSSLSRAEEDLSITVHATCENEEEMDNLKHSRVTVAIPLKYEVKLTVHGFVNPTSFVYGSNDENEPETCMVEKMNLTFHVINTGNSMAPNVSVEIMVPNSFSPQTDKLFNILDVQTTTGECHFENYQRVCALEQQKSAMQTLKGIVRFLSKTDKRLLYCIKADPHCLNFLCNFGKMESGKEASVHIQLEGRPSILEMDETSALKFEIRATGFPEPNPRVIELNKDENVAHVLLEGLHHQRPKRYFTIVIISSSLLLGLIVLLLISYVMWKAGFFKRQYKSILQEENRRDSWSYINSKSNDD

`COc1cccc(=O)c2c(C)n(CC(=O)c3ccccc3)c(C)c12`: the percent of DMSO control GFP in [1] was 100% (inactive). Besides, the GFP response vs DMSO in [2] is 102% (inactive); in [4], 113% (inactive). Further, in [3], the percent response of DMSO control is 95.1% (inactive). Also, the GFP response, % of DMSO in [5] is 113% (inactive). Besides, the double positive events in assay [6] turned out to be 58.2%. For the same compound, in assay [6], the vesicle binding response was 203% (inactive). The inhibition (commonly the change of the read-out against control, counted positive when it falls) is -72.7% (inactive) in assay [7], -9.87% (inactive) in assay [11] and -32% (inactive) in assay [15]. Besides, the superoxide response (% of plate) in [8] was 96.3% (inactive). Further, the aptamer binding inhibition in assay [9] is -1% (inactive). Moreover, the response was -13.2% (inactive) in [10] and 2.5% (inactive) in [12]. Besides, the binding (% of control) in [13] is 98.8% (inactive). Besides, the efflux inhibition (fraction of control) in [14] is 0.33 (inactive). In addition, the differentiation response in [16] is -2.03% (inactive).
Turning to `COc1ccccc1NC(=O)N1CCc2[nH]c3ccc(Cl)cc3c2C1`, the percent of DMSO control GFP in [1] is 101% (inactive). Further, the values for the GFP response vs DMSO in assay [2] and in [4] were 110% (inactive) and 121% (inactive), respectively. In addition, the percent response of DMSO control in [3] was 102% (inactive). For the same compound, the GFP response, % of DMSO in [5] was 94% (inactive). Further, the double positive events in assay [6] was 62.4%. Moreover, the vesicle binding response in assay [6] is 135% (inactive). Moreover, the inhibition is -11.8% (inactive) in assay [7], -2.38% (inactive) in [11] and -33% (inactive) in assay [15]. Besides, the superoxide response (% of plate) in [8] was 102% (inactive). The aptamer binding inhibition in assay [9] is 2% (inactive). Also, the values for the response in assay [10] and in assay [12] were -11.2% (inactive) and 1.31% (inactive), respectively. The binding (% of control) in assay [13] is 121% (inactive). Also, the efflux inhibition (fraction of control) in assay [14] was -0.42 (inactive). In addition, the differentiation response in assay [16] is 18.8% (inactive).
Take `CC1(C)O[C@@H]2C[C@H]3[C@@H]4C[C@H](F)C5=CC(=O)CC[C@]5(C)[C@H]4[C@@H](O)C[C@]3(C)[C@]2(C(=O)CO)O1`: in assay [1], the percent of DMSO control GFP is 97.9% (inactive). The values for the GFP response vs DMSO in assay [2] and in [4] were 95.6% (inactive) and 91.5% (inactive), respectively. In assay [3], the percent response of DMSO control was 89.3% (inactive). Also, the GFP response, % of DMSO in assay [5] is 92.4% (inactive). Moreover, in assay [6], the double positive events came to 63.8%. Besides, the vesicle binding response in assay [6] was 128% (inactive). Further, the inhibition was -2.43% (inactive) in assay [7], -4.49% (inactive) in assay [11] and 12% (inactive) in assay [15]. In addition, the superoxide response (% of plate) in assay [8] was 88.9% (inactive). The aptamer binding inhibition in assay [9] was 37% (active). The values for the response in assay [10] and in assay [12] were 19% (inactive) and -2% (inactive), respectively. The binding (% of control) in assay [13] was 106% (inactive). Besides, the efflux inhibition (fraction of control) in assay [14] is 0.25 (inactive). The differentiation response in assay [16] is 34.9% (inactive).
Consider `COc1ccc(NC2=C(Cl)C(=O)N(c3ccccc3)C2=O)c(OC)c1`, for which the percent of DMSO control GFP in assay [1] is 105% (inactive). The GFP response vs DMSO in assay [2] was 110% (inactive); in assay [4], 106% (inactive). Moreover, the percent response of DMSO control in assay [3] was 107% (inactive). The GFP response, % of DMSO in assay [5] is 109% (inactive). For the same compound, in assay [6], the double positive events was found to be 60.1%. In addition, the vesicle binding response in [6] is 159% (inactive). Moreover, the results for the inhibition in assay [7], in assay [11] and in assay [15] were -1.09% (inactive), 0.15% (inactive) and -3% (inactive), respectively. In addition, the superoxide response (% of plate) in assay [8] was 94.5% (inactive). The aptamer binding inhibition in assay [9] was 1% (inactive). The values for the response in assay [10] and in assay [12] were 1.18% (inactive) and 1.06% (inactive), respectively. Moreover, the binding (% of control) in [13] was 97% (inactive). In addition, the efflux inhibition (fraction of control) in assay [14] was -0.25 (inactive). The differentiation response in assay [16] is -4.57% (inactive).

The values are drawn from PubChem BioAssay.
